The source of these data is PubChem BioAssay (Tox21).

The nature of test [1]: A CellTox Green Cytotoxicity Assay to monitor cytotoxicity in HEK293 cells - 40 hour (AID 1224871). Note: nearly all actives have a fitted effect of over 45% in size. Put shortly:
(§1)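 Cells (HEK293, 600/well) and dye reagent are dispensed together. After 5 h at 37 C, 23 nL compound is pinned in. Plates stay at 37 C for 40 h with fluorescence read at 0h, 8h, 16h, 24h, 32h and 40h.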

Test [2] can be described thus: qHTS RealTime-Glo MT Cell Viability Assay in HEK293 cells - 16 hour (AID 1224872). Note: nearly all actives have a fitted effect of over 50% in size. Put shortly: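 HEK293 cells seeded with NanoLuc/prosubstrate reagent, rested 5 h at 37 C, then dosed and kept at 37 C up to 40 h. Nonlytic real-time luminescence from viable cells read at 0, 8, 16, 24, 32 and 40 h.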
For orientation: qHTS replaces the single test concentration by a dilution series.

Test [3] can be described thus: qHTS RealTime-Glo MT Cell Viability Assay in HepG2 cells - 8 hour (AID 1224873). Note: nearly all actives have a fitted effect of over 55% in size. In a few lines: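 Real-time viability: cells seeded at 600 per well together with NanoLuc and cell-permeant prosubstrate, compounds added after 5 h incubation. Luminescence tracked at 0, 8, 16, 24, 32 and 40 h of exposure.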
Test [4] can be described thus: qHTS RealTime-Glo MT Cell Viability Assay in HepG2 cells - 32 hour (AID 1224877). Note: nearly all actives have a fitted effect of over 55% in size. In a few lines:
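HepG2 cells (600/well) were dispensed with RealTime-Glo reagents, incubated 5 h at 37 °C, then treated with compounds in DMSO for up to 40 h. Nonlytic NanoLuc luminescence reflecting viable cells was read at each stated time point.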

Test [5] in a line: A CellTox Green Cytotoxicity Assay to monitor cytotoxicity in HepG2 cells - 24 hour (AID 1224878). Note: nearly all actives have a fitted effect of over 45% in size. In a few lines:
(§2)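 Cells and non-lytic dye reagent are dispensed together (600 HepG2 cells/well) and incubated 5 h before DMSO compound transfer. Kinetic fluorescence is then recorded in the same wells during 40 h at 37 C.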

Test [6] in a line: A CellTox Green Cytotoxicity Assay to monitor cytotoxicity in HepG2 cells - 40 hour (AID 1224879). Note: nearly all actives have a fitted effect of over 40% in size. Put shortly:
as §2

The nature of test [7]: qHTS RealTime-Glo MT Cell Viability Assay in HEK293 cells - 0 hour (AID 1224880). Note: nearly all actives have a fitted effect of over 45% in size. Put shortly: (§3)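 Real-time viability in HEK293: signal arises when living cells convert a prosubstrate for NanoLuc in the medium, so luminescence tracks viable cell number. Compound (23 nL, DMSO) added 5 h post-seeding; kinetic reads at 0–40 h, 37 C.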
Test [8] is described as follows: qHTS RealTime-Glo MT Cell Viability Assay in HEK293 cells - 40 hour (AID 1224874). Note: nearly all actives have a fitted effect of over 50% in size. Particulars: RealTime-Glo luminescence; max response: hits give low values. In a few lines:
as §3

Test [9] can be described thus: A CellTox Green Cytotoxicity Assay to monitor cytotoxicity in HEK293 cells - 24 hour (AID 1224875). Note: nearly all actives have a fitted effect of over 45% in size. Put shortly:
as §1

A short description of test [10]: A CellTox Green Cytotoxicity Assay to monitor cytotoxicity in HepG2 cells - 16 hour (AID 1224876). Note: nearly all actives have a fitted effect of over 45% in size. Put shortly: as §2

Inconclusive results are not listed. Unmarked numbers belong to inactive results. The source made the active and inactive calls. Calls come from the whole dose curve; as a rule, active = well fitted curve in the direction sought with a large enough effect in the repeat runs; inconclusive = weak or mixed curves; inactive = no such curve, though single readings can be large; an effect the other way counts as inactive or inconclusive.
% is set by controls: 0 for no effect and ±100 for the full control effect; potency is the fitted concentration of half-maximal effect.

On to `CN(C)CCOC(c1ccccc1)c1ccc(Br)cc1` (centres undefined), for which the Potency result in [1], in [2], in test [3], in [4] and in test [7] was “inactive” each time. Moreover, the Potency in test [5] and in test [6] was 23.9 µM (active) throughout.

On to `COc1ccc2cccc(CCNC(C)=O)c2c1`, for which the Potency entry in test [1], in [2], in test [9], in [4] and in test [7] was “inactive” in each case. The max response in test [8] was -8.88%.

On to `CCCCCCCCCc1ccc(OCCOCCO)cc1`, for which the Potency is 13 µM (active) in test [1]; 1.45 µM (active) in [2]; 1.03 µM (active) in test [8]; 20.5 µM (active) in test [10]; 18.3 µM (active) in test [5]; 20.5 µM (active) in test [6]. In test [7], the Potency result is “inactive”.

On to `CC(=O)c1ccc2c(c1)N(CCCN(C)C)c1ccccc1S2`, for which the Potency result in test [1], in test [2], in test [3], in [10], in test [4] and in test [5] was “inactive” throughout. Besides, the Potency result in [7] is “inactive”.

As for `C[N+](C)(C)CCOC(=O)CCC(=O)OCC[N+](C)(C)C`, the Potency result in test [1], in test [2], in test [3], in test [9], in [10] and in test [4] was “inactive” each time. The Potency result in test [6] and in test [7] was “inactive” in each case.

With `CN(C)CCN(Cc1ccc(Cl)cc1)c1ccccn1`, the Potency entry in [1], in [2], in test [3], in test [10], in [4] and in [5] was “inactive” each time. Also, the Potency result in test [6] and in [7] was “inactive” throughout.

For the compound `ClCCOCCOCCCl`, the Potency entry in test [1], in test [2], in [3], in test [9], in [4] and in [7] was “inactive” in each case.

Turning to `C=CC(=O)OCCOc1ccccc1`, the Potency entry in test [1], in [2], in test [9], in test [10], in test [4] and in [5] was “inactive” in each case. In addition, the Potency entry in test [6] and in test [7] was “inactive” each time. In test [8], the max response was 2.45%.

`CCOc1ccc(O)cc1`: the Potency entry in [1], in [3], in test [9], in [10], in [4] and in [5] was “inactive” each time. Also, in [7], the Potency result is “inactive”. Further, in [8], the Potency is 11 µM (active).

Consider `CCN(CC)CCOC(=O)C(c1ccccc1)C1CCCCC1` (centres undefined), for which the Potency in test [1] is 21.3 µM (active); in [9] it was 23.9 µM (active); in [5], 23.9 µM (active); in test [6] it was 21.3 µM (active). Also, the Potency result in test [3] and in [7] was “inactive” in each case.

`Cc1nn(C)c(Oc2ccccc2)c1/C=N/OCc1ccc(C(=O)OC(C)(C)C)cc1`: the Potency entry in [1], in test [3], in test [9], in [10], in test [5] and in [6] was “inactive” in each case. Besides, the Potency result in test [7] is “inactive”. The Potency in [8] is 0.0062 µM (active).

As for `CC(C)C[C@H]1C(=O)N2CCC[C@H]2[C@]2(O)O[C@](NC(=O)[C@@H]3C=C4c5cccc6[nH]c(Br)c(c56)C[C@H]4N(C)C3)(C(C)C)C(=O)N12`, the Potency result in test [1], in test [10], in test [5], in test [6] and in [7] was “inactive” in each case. Besides, the Potency in test [3] and in test [4] was 13.2 µM (active) each time.

Take `CC(C)Cc1ccc(C(C)C(=O)OCc2ccccn2)cc1` (centres undefined): the Potency result in test [1], in [3], in [9], in test [10], in [5] and in test [6] was “inactive” throughout. Also, in test [7], the Potency result was “inactive”.

Regarding `COc1cc2nc(N3CCN(C(=O)C4COc5ccccc5O4)CC3)nc(N)c2cc1OC` (centres undefined), the Potency result in [1], in [3], in test [9], in test [10] and in [4] was “inactive” each time. In addition, the Potency in [8] was 23.9 µM (active); in [5] it was 23.9 µM (active); in [6] it was 23.9 µM (active); in test [7], 19 µM (active).

In the case of `CC(=O)c1ccc2c(c1)N(CCCN1CCC(CCO)CC1)c1ccccc1S2`, the Potency in [1] was 23.9 µM (active); in [10], 21.3 µM (active); in [5], 23.9 µM (active); in test [6], 23.9 µM (active). The Potency entry in [3], in test [9], in [4] and in [7] was “inactive” in each case.

As to `CN(C)C(=O)NC1(c2ccccc2)CCN(CC[C@@]2(c3ccc(F)c(F)c3)CN(C(=O)c3ccccc3)CCO2)CC1`, the Potency result in test [1], in [3], in [4], in test [5] and in test [7] was “inactive” each time.

As for `Cc1ccc(C(=O)Oc2ccc(C(O)CNC(C)(C)C)cc2OC(=O)c2ccc(C)cc2)cc1` (centres undefined), the Potency in test [1] is 23.9 µM (active); in test [3] it was 21.3 µM (active); in test [10] it was 21.3 µM (active); in test [4], 23.9 µM (active); in [5], 21.3 µM (active); in [6], 19 µM (active). For the same compound, the Potency entry in [7] is “inactive”.

`NC(=O)C(c1ccccc1)(c1ccccc1)[C@@H]1CCN(CCc2ccc3c(c2)CCO3)C1`: the Potency in test [1] was 21.3 µM (active); in [9], 21.3 µM (active); in test [10], 23.9 µM (active); in test [5], 21.3 µM (active); in test [6], 23.9 µM (active). Further, the Potency result in test [3], in test [4] and in test [7] was “inactive” in each case.

Regarding `Brc1c2ccccc2cc2ccccc12`, the Potency result in test [1], in [3], in test [9], in [10], in [5] and in test [6] was “inactive” each time. Moreover, in test [7], the Potency entry is “inactive”.

For `O=S(=O)(Oc1ccc(Cl)cc1)c1ccccc1`, the Potency entry in test [1], in test [3], in [9], in test [4], in test [5] and in [6] was “inactive” in each case. For the same compound, in test [7], the Potency entry is “inactive”.

In the case of `COc1cc(Cl)ccc1Oc1ccc(Cl)cc1Cl`, the Potency result in [1], in test [3], in [9], in [4], in test [5] and in test [7] was “inactive” throughout. The max response in [8] is -24.6%.

For `CN(C)c1ccc(CCO)cc1`, the Potency result in [1], in test [3], in test [10], in [4], in test [6] and in [7] was “inactive” in each case. Further, in test [8], the Potency was 34.5 µM (active).

As for `CCC(=O)O[C@]1(C(=O)CCl)[C@@H](C)C[C@H]2[C@@H]3CCC4=CC(=O)C=C[C@]4(C)[C@@]3(F)[C@@H](O)C[C@@]21C`, the Potency entry in test [1], in [3], in test [9] and in [7] was “inactive” in each case.

With `S=C([S-])NCCNC(=S)[S-].[Mn+2]`, the Potency entry in test [1], in test [3], in test [9], in [10], in test [4] and in test [5] was “inactive” each time. The Potency result in test [6] and in test [7] was “inactive” throughout.

Turning to `CCOC(=O)NCCOc1ccc(Oc2ccccc2)cc1`, the Potency result in [1], in [3], in [9], in test [10], in test [4] and in test [5] was “inactive” throughout. In addition, in [7], the Potency result was “inactive”. The Potency in test [8] was 21.9 µM (active).
